# Compounds with a hit are over-represented: about 3.5% of the library has one in this group of screens.
# GPR151 ag: human GPR151 activation | Q8TDV0 | PathHunter beta-arrestin GPR151 cells, luminescence | activation, % at 11.2 µM | 1% of 650,000 active | AID 1508602; in the data active = activation above about 4.9%
# MITF primary: inhibitors of human MITF; AlphaScreen MITF homodimerization, bead proximity signal; inhibition, % at 2.6 µM; 0.91% of 650,000 active; AID 1259374; in the data active = inhibition above about 50%
# Target sequence (O75030 whole entry, looked up): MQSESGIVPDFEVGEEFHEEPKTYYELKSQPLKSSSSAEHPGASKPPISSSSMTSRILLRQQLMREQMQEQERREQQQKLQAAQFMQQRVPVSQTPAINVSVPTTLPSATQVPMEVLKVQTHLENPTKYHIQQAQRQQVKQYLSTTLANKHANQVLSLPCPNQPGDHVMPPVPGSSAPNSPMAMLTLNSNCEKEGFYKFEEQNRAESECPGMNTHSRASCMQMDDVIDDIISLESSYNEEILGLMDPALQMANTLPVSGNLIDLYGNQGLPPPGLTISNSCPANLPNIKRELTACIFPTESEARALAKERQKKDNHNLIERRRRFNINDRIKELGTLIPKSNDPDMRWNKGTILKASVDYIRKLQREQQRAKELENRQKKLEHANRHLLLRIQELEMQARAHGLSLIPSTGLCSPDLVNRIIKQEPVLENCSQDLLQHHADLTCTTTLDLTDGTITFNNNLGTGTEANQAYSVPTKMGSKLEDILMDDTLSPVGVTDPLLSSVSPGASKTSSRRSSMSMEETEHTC
# FBW7 act: activators of human E3 ligase FBW7; Q969H0; AlphaScreen FBW7–phospho-cyclin E peptide binding, activator screen; normalized activity (activation), % at 26.1 µM; 0.13% of 650,000 active; AID 1259310; in the data active = normalized activity above about 1.9%;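 note: purified mutant Fbw7 with reduced substrate affinity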
# TEAD-YAP inh: TEAD-YAP interaction inhibition; HEK-TIYL cells, TEAD-Gal4/YAP UAS-luciferase luminescence; inhibition, % at 9.12 µM; 1.4% of 640,000 active; AID 1259422; in the data active = inhibition above about 32%
# A number is an active result; . = inactive.
SMILES,GPR151 ag,MITF primary,FBW7 act,TEAD-YAP inh
COc1cccc2cc(-c3csc(NC(C)=O)n3)c(=O)oc12,.,.,.,.
Nc1nc(=S)nc(-c2ccc(Cl)cc2)[nH]1,.,.,.,.
Cc1ccc(CCNC(=O)c2c(N)[nH]n3c(=O)c4ccccc4nc23)cc1,.,.,.,35.5
CC1(C)OC(=O)C(=Cc2ccc(F)cc2)C(=O)O1,.,.,.,.
Cc1c(/C=C/C(=O)c2ccc(O)cc2)cnn1C,.,.,.,51
CCC(C)NCCOc1ccc(OC)cc1 (configuration not stated),.,.,.,.
CCOC(=O)N1CCN(CC(O)COc2ccccc2)CC1 (configuration not stated),.,.,.,.
COc1cc(S(=O)(=O)N(Cc2ccccc2F)C2CCCC2)ccc1-n1cnnn1,.,.,.,67
CCN1CCN(c2ncc(-c3ccccc3)cc2C=O)CC1,.,.,.,36.1
COc1ccc(C2Oc3c(OC)cccc3C3CC(c4ccco4)=NN32)cc1 (configuration not stated),.,.,.,.
COc1ccccc1-c1c2cc(O)c(=O)cc-2oc2cc(O)c(O)cc12,.,104,.,.
COc1cccc(-c2ocnc2C(=O)Nc2ccc(N3CCC(C)CC3)c(C(N)=O)c2)c1,.,.,9.2,.
CC(=O)c1cc2c(cc1NS(=O)(=O)c1ccc(C)cc1)OCCO2,.,.,.,37
Cc1cc(I)cnc1NC(=O)c1ccccc1[N+](=O)[O-],.,.,.,58.4
CC(=O)c1cccc(Nc2nc(=S)[nH]c3ccccc23)c1,.,.,.,61.3
O[N+]1=CC=CCC1=S.On1ccccc1=S.[Zn],.,.,.,100.0
CC(=O)Nc1ccc(Nc2nc(Nc3ncccn3)nc3c2ncn3-c2ccsc2)cc1,.,.,.,49.8
O=C(Cc1ccccc1)N1CCC(N2CCCC2)CC1,.,.,.,.
Oc1ccc(C2=Nn3c(nnc3-c3ccc(Br)cc3)SC2)cc1O,.,.,.,66
COc1cc([N+](=O)[O-])cc(/C=N/NC(=O)C2COc3ccccc3O2)c1O (configuration not stated),.,.,.,.
COc1ccc(/C(N)=N/OC(=O)c2ccc(C(C)(C)C)cc2)cc1,.,.,.,.
c1cc(OC2CCNCC2)cc(-c2cccs2)c1,.,.,.,.
CCOCCCNC(=O)CCCOc1ccc(Cl)cc1Cl,.,.,.,.
Cc1noc(C)c1-c1nc(NCc2nc3ccccc3[nH]2)c2ncn(C(C)C)c2n1,.,.,.,49.1
Cn1nc(-c2ccc(Cl)cc2)nc2c(=O)n(C)c(=O)nc1-2,.,.,.,.
SMILES,GPR151 ag,MITF primary,FBW7 act,TEAD-YAP inh
O=C(Nc1cc(-c2ccncc2)c[nH]c1=O)C1Cc2c(ccc3ccccc23)O1 (configuration not stated),.,.,.,33
CC1CN(C(=O)c2ccccc2)OC(c2ccc([N+](=O)[O-])cc2)O1 (configuration not stated),.,.,.,.
CC1(C)C2CCC1(CS(=O)(=O)NCc1ccco1)C(=O)C2 (configuration not stated),.,.,.,.
Brc1cccc(CNCc2cccnc2)c1,.,.,.,.
O=C(NNC(=S)NCC1CCCO1)C(Sc1ccccc1)c1ccccc1 (configuration not stated),.,.,2.2,.
COc1ccccc1C1CN(CCNC(=O)c2sc(C)nc2C)Cc2ccccc2O1 (configuration not stated),.,.,.,.
Nc1ccc(-c2nc3ccc(C(=O)O)cc3s2)cc1,.,.,.,75
CC(C)NC(=O)C1CCN(C(=O)N2CCOc3ccccc32)CC1,.,.,.,.
CC(=O)N(/C=C1/Sc2ccccc2C1=O)c1ccc(C)cc1,.,.,.,59
O=C(N/N=C/c1ccc(O)cc1O)c1nn(Cc2ccccc2)c(=O)c2ccccc12,.,.,.,64
Cc1nc(NCc2ccc3c(c2)OCO3)c2c(C)c(C)sc2n1,.,.,.,39
O=c1c2sccc2nc(SCc2cccc(Cl)c2)n1C1CCCCC1,.,.,.,.
OC[C@@H]1CCCN1c1ccnc2c(-c3cc4ccccc4o3)cnn12,.,.,.,44
CC(=O)NCC(c1ccco1)S(=O)(=O)c1cccs1 (configuration not stated),.,.,.,.
Cc1ccc(C)c(/C=C2\SC(N)=NC2=O)c1,.,.,.,.
CN(Cc1c(F)cccc1Cl)C(=O)CSc1nnc(N)s1,.,.,.,.
CCOC(=O)N1CCN(c2cc(NC(C)C)c3c4c(onc24)-c2ccccc2C3=O)CC1,.,70.7,.,.
Cc1cc(C)c(S(=O)(=O)NCc2ccncc2)c(C)c1,.,.,.,46
CN1CCCc2cc(CN3CCc4nnc(-c5ccccc5)n4CC3)ccc21,.,.,.,.
COC(=O)c1ccsc1NC(=O)COc1ccc(Cl)cc1,.,.,.,.
NC(=O)c1c(Cl)nc(Cl)c([N+](=O)[O-])c1Cl,.,.,.,98
CCOc1ccc(-c2nc(CSCC(=O)NCCN3CCCC3)c(C)o2)cc1,.,.,.,34
CC1CCc2cc(F)ccc2N1S(=O)(=O)c1c(N)n(C)c(=O)n(C)c1=O (configuration not stated),.,.,.,.
CCSc1nc(-c2ccccc2)ccc1C#N,.,.,.,.
CCOC(=O)c1cnc(Nc2nc3ccccc3o2)nc1C,.,.,.,43.5
SMILES,GPR151 ag,MITF primary,FBW7 act,TEAD-YAP inh
O=C(Nc1nc2ccccc2[nH]1)c1ccc2c(=O)n3c(nc2c1)CCCCC3,.,.,.,.
Cc1nnc2n1CCN(C(=O)/C(F)=C/c1ccccc1)CC2,.,.,1.9,.
CCn1c(SCC(=O)N2CCN(c3ccccc3)CC2)nnc1-c1ccccc1O,.,.,.,33.9
CCOc1ccc(Nc2ccc3ccccc3n2)cc1,.,.,.,41
N#CC1=C(N)Oc2c(ccc3cccnc23)C1c1ccccc1Cl (configuration not stated),.,.,.,.
COc1cc2c(cc1O)CCN(C(=O)c1oc(=O)c3ccccc3c1-c1ccccc1)C2C (configuration not stated),.,.,.,.
CCOC(=O)N1CCc2c(sc(NC(=O)CC)c2-c2nc3ccccc3s2)C1,.,.,.,.
Cc1ccc2nc(-c3ccccc3)cn2c1,.,.,.,98.0
O=c1nc(N/N=C/c2c[nH]c3ccccc23)cn[nH]1,.,.,.,58
CCc1ccc(C(=O)/C=C/Nc2cccc(O)c2)cc1,.,.,.,96.4
O=C(CCSc1ccc(Cl)cc1)Nc1nc(-c2ccccn2)cs1,.,.,.,34
O=C(Nc1ccc2oc(-c3cccc4c(Br)cccc34)nc2c1)c1cc([N+](=O)[O-])ccc1Cl,.,.,.,.
COCCCNC(=O)CCCNC(=O)Cn1cnc2sc3c(c2c1=O)CCCC3,.,.,.,.
CC1=NN(c2ccccc2)C(=O)C1C(=O)c1ccc(Br)cc1 (configuration not stated),.,.,.,37
CCN1CCN(CCOc2ccc(C)cc2Br)CC1,.,.,.,.

# Screening data as filed in PubChem.
